Most compounds without a hit are left out; they make up all but 1.2% or so of the library.
Casp6 inh: human caspase-6 inhibitors, primary screen, biochemical, VEID-R110 fluorescence, single point, set 2 | P55212 | purified caspase-6, Z-VEID-R110 cleavage fluorescence | inhibition, % at 12.5 µM | 350,000 tested, 0.53% active;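 active means mean inhibition across replicates at least about 35%, with every replicate also reaching that limit, limit read from the data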
RAD54 inh: inhibitors of human RAD54 branch migration, primary screen, biochemical, fluorescence, single point. AID 602329, 2012. DNA repair and recombination protein RAD54-like (Homo sapiens), Q92698. 360,000 tested, 0.14% active. RAD54 Holliday junction branch migration, FAM/BHQ fluorescence. inhibition, % at 10.4 µM;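 active means mean normalized replicate activity at least 40 and at least half of replicates scoring 40 or more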;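 further: inhibitors cause a drop in the FAM fluorescence signal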
RAD52 anneal inh: RAD52 DNA annealing inhibitors, primary screen, biochemical, FRET, single point, set 2; DNA repair protein RAD52 homolog (Homo sapiens), P43351; AID 651710, 2012; recombinant RAD52 DNA annealing, FRET fluorescence; 360,000 tested, 0.46% active; inhibition, % at 18.7 µM;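 active means every replicate showing at least 50% inhibition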
Target sequence (P43351 whole entry, looked up): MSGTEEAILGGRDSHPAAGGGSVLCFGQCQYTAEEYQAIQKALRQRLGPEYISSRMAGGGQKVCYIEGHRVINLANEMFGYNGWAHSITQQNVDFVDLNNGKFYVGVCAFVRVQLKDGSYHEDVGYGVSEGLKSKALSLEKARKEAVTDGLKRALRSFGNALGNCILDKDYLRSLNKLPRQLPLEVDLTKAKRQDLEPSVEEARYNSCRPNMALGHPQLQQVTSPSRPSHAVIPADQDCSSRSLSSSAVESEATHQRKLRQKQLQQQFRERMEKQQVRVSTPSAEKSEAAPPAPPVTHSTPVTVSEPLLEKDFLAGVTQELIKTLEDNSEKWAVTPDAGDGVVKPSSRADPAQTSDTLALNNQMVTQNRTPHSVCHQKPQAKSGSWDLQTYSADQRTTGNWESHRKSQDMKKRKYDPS
N-glyco inh: increase of ERlucT glycosylation luciferase signal, primary screen, N-linked glycosylation inhibitor project, D54 ERlucT cells, luminescence, set 2; 360,000 tested, 0.23% active; reporter increase, % at 12.5 µM; AID 588692, 2011; D54 ERlucT glycosylation luciferase reporter, 24 h; percent of 100 nM tunicamycin response;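 active means mean luciferase reporter signal, scaled so untreated is 0 and the glycosylation-blocking control 100, at or above a set limit in every replicate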;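 further: luciferase carries N-glycosylation sites so blocking glycosylation raises the light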
NSD2 inh: NSD2 histone methyltransferase inhibitors, primary screen, biochemical, AlphaScreen, single concentration, set 2. NSD2 peptide methylation, 120 min. inhibition, % at 12.5 µM. 310,000 tested, 0.54% active; in the data active means inhibition above about 50%
Hits are given with their value; ! = not confirmed by another sample.

`CN(C)CC#Cc1ccc([C@H]2[C@@H](CO)N3CCCCN(CC4CCOCC4)C[C@H]23)cc1` gave Casp6 inh inactive, RAD54 inh inactive and RAD52 anneal inh 62.
For CCC1C(=O)N=C(SCC(=O)Nc2cccc3ccccc23)NC1=O (stereo not given) the results were RAD54 inh inactive, N-glyco inh inactive and NSD2 inh inactive.
For COc1ccc(CN2CC3(C2)CN(C(=O)CN(C)C)[C@H](CO)c2[nH]c4cc(OC)ccc4c23)cc1 the results were Casp6 inh inactive and RAD52 anneal inh 69.
`COc1ccc(-c2ccc(C3[C@@H]4CN(C(=O)Nc5cccc(F)c5)C[C@H]3N4)cc2)cc1` (stereo not given in full) gave Casp6 inh inactive and RAD52 anneal inh 84.
COc1ccc(N(CC(=O)NCc2ccccc2)S(=O)(=O)c2c(C)noc2C)cc1 was read as RAD54 inh inactive, N-glyco inh inactive and NSD2 inh inactive.
For O=C(O)c1cc(O)c2c(c1)[C@H]([C@H]1c3cc(C(=O)O)cc(O)c3C(=O)c3c(O[C@@H]4O[C@H](CO)[C@@H](O)[C@H](O)[C@H]4O)cccc31)c1cccc(OC3O[C@H](CO)[C@@H](O)[C@H](O)[C@H]3O)c1C2=O (stereo not given in full) the results were Casp6 inh 82.8, RAD54 inh inactive, RAD52 anneal inh inactive and N-glyco inh inactive.
For O=C(Nc1ccc(S(=O)(=O)NCc2ccccc2)cc1)c1ccc(Br)o1 the results were RAD54 inh inactive, N-glyco inh inactive and NSD2 inh inactive.
CCN(CC)CCNC(=O)c1ccc(NC(=O)/C=C/c2cc(OC)c(OC)c(OC)c2)cc1 was read as Casp6 inh inactive, RAD54 inh 62.2, RAD52 anneal inh inactive, N-glyco inh inactive and NSD2 inh inactive.
Fc1cccc(-c2ccc(C3[C@H]4CNC[C@@H]3N4Cc3cncnc3)cc2)c1 (stereo not given in full) was read as Casp6 inh inactive and RAD52 anneal inh inactive.
For COc1ccc(-c2n[nH]c3c2CN(C(=O)c2ccc(OC)c(OC)c2)CC3)cc1 the results were Casp6 inh inactive, RAD54 inh inactive, RAD52 anneal inh inactive, N-glyco inh 39.3 and NSD2 inh inactive.
O=C(O)c1cccc(-n2cccc2/C=C/[N+](=O)[O-])c1 was read as Casp6 inh 65.2, RAD52 anneal inh inactive and N-glyco inh inactive.
Screening O=C(COc1ccc2c(-c3ccccc3)cc(=O)oc2c1)NC(Cc1c[nH]c2ccccc12)C(=O)O (stereo not given) returned Casp6 inh inactive, RAD54 inh inactive, RAD52 anneal inh inactive, N-glyco inh inactive and NSD2 inh inactive.
O=C(Cn1cncn1)NCCC(c1ccccc1)c1ccccc1 was read as Casp6 inh inactive, RAD54 inh inactive, RAD52 anneal inh inactive and N-glyco inh inactive.
`COCCCN=C1NN=C(c2cc(C)n(Cc3ccccc3Cl)c2C)CS1` gave Casp6 inh inactive, RAD52 anneal inh inactive, N-glyco inh inactive and NSD2 inh 52.8.
C[C@H](CO)N1C[C@H](C)[C@@H](CN(C)Cc2ccc(C(=O)Nc3ccccc3N)cc2)Oc2ccc(NS(=O)(=O)c3cn(C)cn3)cc2CC1=O was read as Casp6 inh inactive and RAD52 anneal inh inactive.
COc1cc(/C=C(\C(=O)O)c2ccc(S(=O)(=O)N3CCCCC3)s2)ccc1OC(F)F was read as NSD2 inh inactive.
`O=C(C[C@H]1C[C@@H]2c3cc(NC(=O)NC4CCCCC4)ccc3O[C@@H]2[C@H](CO)O1)NCc1ccccc1` gave Casp6 inh inactive, RAD54 inh inactive and RAD52 anneal inh inactive.
Screening CC1=C(SCc2ccccc2)C(=O)c2ccccc2C1=O returned Casp6 inh 64, RAD54 inh inactive, RAD52 anneal inh inactive, N-glyco inh inactive and NSD2 inh inactive.
C[C@@H]1CN([C@H](C)CO)C(=O)c2cc(NS(=O)(=O)c3ccc(F)cc3)ccc2O[C@H]1CN(C)C(=O)Nc1ccc(F)cc1 was read as RAD54 inh inactive and RAD52 anneal inh inactive.
`CNC(=O)C[C@H]1CC[C@H]2[C@H](COc3ccc(NC(=O)Nc4ccc(F)c(F)c4)cc3C(=O)N2C)O1` gave Casp6 inh inactive, RAD54 inh inactive and RAD52 anneal inh inactive.
`Nc1ccc2nc(-c3ccccc3)c(-c3ccccc3)nc2c1` gave Casp6 inh inactive, RAD54 inh inactive, RAD52 anneal inh inactive, N-glyco inh 32.7 and NSD2 inh inactive.
For COc1ccccc1-c1ccc2n(c1=O)C[C@H]1[C@H](CO)[C@@H](C(=O)N3CCCCC3)N(C)[C@@H]21 the results were Casp6 inh inactive, RAD54 inh inactive and RAD52 anneal inh inactive.
O=C1CC(N2CCSCC2)C(=O)N1c1cccc(Cl)c1 (stereo not given) was read as Casp6 inh 44.2, RAD52 anneal inh inactive, N-glyco inh inactive and NSD2 inh inactive.
COc1cc(-c2noc(C)c2-c2ccc(N(C)C)nc2)cc(OC)c1OC was read as Casp6 inh inactive, RAD54 inh inactive, RAD52 anneal inh inactive and N-glyco inh inconclusive.
Cc1ccc(C(=O)c2coc3cc([N+](=O)[O-])c(O)c([N+](=O)[O-])c23)cc1 was read as Casp6 inh 48.4, RAD52 anneal inh inactive, N-glyco inh inactive and NSD2 inh inactive.
Screening COc1ccc(C(=O)/C=C2/C(=O)Nc3ccccc32)cc1OC returned Casp6 inh inactive, RAD54 inh inactive, RAD52 anneal inh inactive, N-glyco inh 28.8 and NSD2 inh inactive.
For CC1CN(Cc2c(O)ccc3c2oc(=O)c2ccccc23)CC(C)O1 (stereo not given) the results were Casp6 inh inactive, RAD54 inh inactive, RAD52 anneal inh inactive, N-glyco inh inactive and NSD2 inh 98.
`COc1cc(/C=C/c2onc(C)c2[N+](=O)[O-])cc(OC)c1OC` gave Casp6 inh inactive, RAD52 anneal inh inactive, N-glyco inh 37 and NSD2 inh inactive.
`Cn1c(N=Nc2ccccc2)nc2ccccc21` gave Casp6 inh 39, RAD54 inh inactive, RAD52 anneal inh inactive, N-glyco inh inactive and NSD2 inh inactive.
Screening Cc1noc(C)c1NC(=O)N(C)C[C@@H]1OCCCC[C@H](C)Oc2ccc(NC(=O)Nc3ccc(F)cc3)cc2C(=O)N([C@H](C)CO)C[C@@H]1C returned Casp6 inh inactive, RAD54 inh inactive and RAD52 anneal inh inactive.
For CN(C)CCCN(C(=O)c1cccs1)c1nc2cc3c(cc2s1)OCO3 the results were Casp6 inh inactive, RAD54 inh inactive, RAD52 anneal inh inactive, N-glyco inh inactive and NSD2 inh inactive.
`O=C(C[C@@H]1CC[C@H]2[C@@H](COC[C@@H](O)CN2S(=O)(=O)c2ccccc2)O1)NCc1ccc(-c2ccccc2)cc1` gave Casp6 inh inactive, RAD54 inh inactive and RAD52 anneal inh 59.
